Here are results for 7 sequences from article PMC7862700, “An all-to-all approach to the identification of sequence-specific readers for epigenetic DNA modifications on cytosine”.

Common to all, as to assay: DAPPL (digital affinity profiling via proximity ligation, sequencing); 10 mM Tris-HCl pH 7.5, 50 mM NaCl, 1 mM DTT, 4% glycerol, room temperature, 30 min; GST-TFs on glutathione beads, 16-mer random dsDNA library, 0.1% formaldehyde crosslink after washing; high values mean tight binding
Common to all, as to settings: protein: recombinant; tags: N-terminal GST; dsDNA, one strand shown

One assay concerns the target T1, FLI1 (Homo sapiens, UniProt Q01543 1-452).
T1 sequence: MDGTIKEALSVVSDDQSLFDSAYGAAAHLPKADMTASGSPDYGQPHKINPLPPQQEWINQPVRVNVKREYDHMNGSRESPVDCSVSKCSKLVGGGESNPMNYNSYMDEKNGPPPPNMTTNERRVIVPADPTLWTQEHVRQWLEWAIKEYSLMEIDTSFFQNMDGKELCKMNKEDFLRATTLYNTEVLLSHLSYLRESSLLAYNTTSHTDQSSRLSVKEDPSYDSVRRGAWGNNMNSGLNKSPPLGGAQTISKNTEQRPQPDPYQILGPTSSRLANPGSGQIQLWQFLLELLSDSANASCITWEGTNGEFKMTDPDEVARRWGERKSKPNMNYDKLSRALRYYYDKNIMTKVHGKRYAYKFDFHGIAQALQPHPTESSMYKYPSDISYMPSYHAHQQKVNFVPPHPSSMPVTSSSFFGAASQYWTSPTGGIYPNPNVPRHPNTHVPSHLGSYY
In outline:
(§1)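 Binding signal is given per hexamer as its read frequency for a factor divided by its frequency in the tag-only sample. GST-fused human transcription factors were expressed in yeast, captured on glutathione beads, barcoded with DNA and pooled with that sample, then incubated with 200 nmole of a 16-mer random double-stranded DNA library in Tris/NaCl/DTT/glycerol buffer for 30 min at room temperature. The pools were then washed, crosslinked, proximity-ligated, amplified by PCR and sequenced on an Illumina NextSeq500.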

The target in the next assay is T2, ELK1 (Homo sapiens, UniProt P19419 1-428).
T2 sequence: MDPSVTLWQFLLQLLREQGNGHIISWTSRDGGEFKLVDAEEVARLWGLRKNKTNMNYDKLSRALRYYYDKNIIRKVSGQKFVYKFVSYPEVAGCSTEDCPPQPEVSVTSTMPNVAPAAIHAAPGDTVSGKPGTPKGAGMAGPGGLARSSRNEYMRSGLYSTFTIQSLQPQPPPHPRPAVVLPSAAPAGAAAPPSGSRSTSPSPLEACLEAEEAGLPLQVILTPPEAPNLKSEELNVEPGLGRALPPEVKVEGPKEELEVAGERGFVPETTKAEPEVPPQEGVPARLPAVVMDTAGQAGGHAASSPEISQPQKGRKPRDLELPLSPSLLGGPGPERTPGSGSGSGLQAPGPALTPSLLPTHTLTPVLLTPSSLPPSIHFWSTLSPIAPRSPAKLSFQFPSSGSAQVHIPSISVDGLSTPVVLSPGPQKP
The gist of the method:
as §1

A further assay concerns the target T3, GABPA (Homo sapiens, UniProt Q06546 1-454).
T3 sequence: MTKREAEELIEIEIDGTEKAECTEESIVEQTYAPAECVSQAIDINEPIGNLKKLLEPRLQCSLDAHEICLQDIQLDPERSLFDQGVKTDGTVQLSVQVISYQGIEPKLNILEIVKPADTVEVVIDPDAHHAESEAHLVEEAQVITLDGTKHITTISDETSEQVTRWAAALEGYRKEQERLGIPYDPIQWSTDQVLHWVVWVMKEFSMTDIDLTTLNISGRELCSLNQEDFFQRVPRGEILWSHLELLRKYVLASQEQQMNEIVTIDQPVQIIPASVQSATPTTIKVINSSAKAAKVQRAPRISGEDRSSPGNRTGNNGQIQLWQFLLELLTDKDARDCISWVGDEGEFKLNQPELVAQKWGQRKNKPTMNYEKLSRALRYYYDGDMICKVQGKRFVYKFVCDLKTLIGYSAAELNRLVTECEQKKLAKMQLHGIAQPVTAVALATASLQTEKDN
The gist of the method:
as §1

The next assay has as its target T4, ERG (Homo sapiens, UniProt P11308 1-479).
T4 sequence: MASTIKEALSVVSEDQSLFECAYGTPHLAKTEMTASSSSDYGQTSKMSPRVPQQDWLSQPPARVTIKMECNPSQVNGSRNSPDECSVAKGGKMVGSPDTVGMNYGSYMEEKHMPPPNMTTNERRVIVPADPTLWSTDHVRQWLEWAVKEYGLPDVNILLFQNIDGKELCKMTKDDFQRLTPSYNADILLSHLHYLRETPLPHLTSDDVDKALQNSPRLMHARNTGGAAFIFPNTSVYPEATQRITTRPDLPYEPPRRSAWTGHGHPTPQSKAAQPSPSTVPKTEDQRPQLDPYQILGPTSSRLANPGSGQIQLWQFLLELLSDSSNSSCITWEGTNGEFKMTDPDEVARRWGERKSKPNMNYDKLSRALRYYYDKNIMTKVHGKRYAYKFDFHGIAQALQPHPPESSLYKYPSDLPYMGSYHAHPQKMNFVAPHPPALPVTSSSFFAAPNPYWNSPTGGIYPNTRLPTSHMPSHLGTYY
The gist of the method: as §1

Another assay has as its target ELF1 (Homo sapiens, UniProt P32519 1-619). In outline: as §1
In a further assay the target is T5, EHF (Homo sapiens, UniProt Q9NZC4 1-300).
T5 sequence: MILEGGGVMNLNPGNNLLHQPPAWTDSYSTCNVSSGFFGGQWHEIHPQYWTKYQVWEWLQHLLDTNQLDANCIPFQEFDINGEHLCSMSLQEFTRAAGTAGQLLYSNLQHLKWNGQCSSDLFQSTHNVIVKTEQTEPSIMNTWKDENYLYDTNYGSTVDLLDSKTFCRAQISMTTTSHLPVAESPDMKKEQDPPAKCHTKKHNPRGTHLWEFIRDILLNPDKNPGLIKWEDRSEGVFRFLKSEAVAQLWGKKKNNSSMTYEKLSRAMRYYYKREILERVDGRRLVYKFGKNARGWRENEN
The gist of the method: as §1

For another assay, the target named is SPI1 (Homo sapiens, UniProt P17947 1-270). In outline:
as §1

A further assay addresses SPIB (Homo sapiens, UniProt Q01892 1-262). In outline: as §1
The next assay has as its target T6, ELK3 (Homo sapiens, UniProt P41970 1-407).
T6 sequence: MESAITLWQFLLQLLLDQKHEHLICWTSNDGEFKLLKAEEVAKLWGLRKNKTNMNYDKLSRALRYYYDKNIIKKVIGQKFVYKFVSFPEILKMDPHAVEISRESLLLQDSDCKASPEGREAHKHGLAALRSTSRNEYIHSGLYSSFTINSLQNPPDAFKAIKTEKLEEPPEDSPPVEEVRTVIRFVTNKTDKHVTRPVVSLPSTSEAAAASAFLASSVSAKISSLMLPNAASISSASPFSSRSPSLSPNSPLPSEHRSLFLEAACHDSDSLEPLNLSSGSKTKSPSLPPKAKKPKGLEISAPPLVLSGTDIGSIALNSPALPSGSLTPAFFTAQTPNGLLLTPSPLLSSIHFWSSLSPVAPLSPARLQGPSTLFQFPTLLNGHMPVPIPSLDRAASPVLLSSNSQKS
In outline: as §1

Chain of ELF1 (P32519 whole entry): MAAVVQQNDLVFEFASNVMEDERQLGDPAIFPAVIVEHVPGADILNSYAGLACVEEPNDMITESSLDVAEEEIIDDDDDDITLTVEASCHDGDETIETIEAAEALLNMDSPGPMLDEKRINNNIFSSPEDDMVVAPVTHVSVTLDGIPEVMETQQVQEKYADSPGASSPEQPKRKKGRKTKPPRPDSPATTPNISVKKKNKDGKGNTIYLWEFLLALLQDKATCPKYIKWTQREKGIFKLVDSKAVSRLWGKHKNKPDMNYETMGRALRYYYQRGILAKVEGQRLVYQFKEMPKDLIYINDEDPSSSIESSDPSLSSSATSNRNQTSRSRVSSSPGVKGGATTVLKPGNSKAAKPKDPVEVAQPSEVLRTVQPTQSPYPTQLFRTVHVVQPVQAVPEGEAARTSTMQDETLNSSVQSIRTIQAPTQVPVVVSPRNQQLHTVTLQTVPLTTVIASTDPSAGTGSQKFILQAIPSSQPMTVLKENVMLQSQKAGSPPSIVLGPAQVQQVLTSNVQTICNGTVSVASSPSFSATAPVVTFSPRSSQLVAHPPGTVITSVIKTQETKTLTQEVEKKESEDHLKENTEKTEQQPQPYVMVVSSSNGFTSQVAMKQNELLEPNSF
Chain of SPIB (Q01892 whole entry): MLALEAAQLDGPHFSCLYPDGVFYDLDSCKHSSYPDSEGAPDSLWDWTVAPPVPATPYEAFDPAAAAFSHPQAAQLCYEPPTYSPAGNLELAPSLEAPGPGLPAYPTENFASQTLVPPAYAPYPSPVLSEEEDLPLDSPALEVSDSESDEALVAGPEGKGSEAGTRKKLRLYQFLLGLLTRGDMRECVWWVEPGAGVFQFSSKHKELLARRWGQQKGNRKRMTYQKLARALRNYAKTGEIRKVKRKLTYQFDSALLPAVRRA

Regarding ATAAAC, the binding signal was 1.22 fold enrichment (6-mer frequency, TF over GST control) with FLI1; 1.16 fold enrichment (6-mer frequency, TF over GST control) in the assay with ELK1; 1.11 fold enrichment (6-mer frequency, TF over GST control) with GABPA; 1.11 fold enrichment (6-mer frequency, TF over GST control) with ERG; 1.14 fold enrichment (6-mer frequency, TF over GST control) with ELF1; 1.07 fold enrichment (6-mer frequency, TF over GST control) with EHF. Besides, the binding signal was 1.14 fold enrichment (6-mer frequency, TF over GST control) with SPI1; 1.19 fold enrichment (6-mer frequency, TF over GST control) with SPIB; 1.14 fold enrichment (6-mer frequency, TF over GST control) in the assay with ELK3.

Turning to CTAGTA, the binding signal in the assay with FLI1 was 1.08 fold enrichment (6-mer frequency, TF over GST control); in the assay with ELK1, 1.03 fold enrichment (6-mer frequency, TF over GST control); with GABPA, 1.08 fold enrichment (6-mer frequency, TF over GST control); with ERG, 1.06 fold enrichment (6-mer frequency, TF over GST control); with ELF1, 1.15 fold enrichment (6-mer frequency, TF over GST control); with EHF, 1.08 fold enrichment (6-mer frequency, TF over GST control). Besides, the binding signal was 1.13 fold enrichment (6-mer frequency, TF over GST control) with SPI1; 1.1 fold enrichment (6-mer frequency, TF over GST control) with SPIB; 1.17 fold enrichment (6-mer frequency, TF over GST control) with ELK3.

Take AAACGG: the binding signal in the assay with FLI1 is 1.17 fold enrichment (6-mer frequency, TF over GST control); in the assay with ELK1, 1.24 fold enrichment (6-mer frequency, TF over GST control); with GABPA, 1.13 fold enrichment (6-mer frequency, TF over GST control); with ERG it was 1.3 fold enrichment (6-mer frequency, TF over GST control); in the assay with ELF1, 1.21 fold enrichment (6-mer frequency, TF over GST control); with EHF, 1.26 fold enrichment (6-mer frequency, TF over GST control). Further, the binding signal is 1.47 fold enrichment (6-mer frequency, TF over GST control) with SPI1; 1.23 fold enrichment (6-mer frequency, TF over GST control) in the assay with SPIB; 1.22 fold enrichment (6-mer frequency, TF over GST control) with ELK3.

Regarding GATGCG, the binding signal was 1.07 fold enrichment (6-mer frequency, TF over GST control) in the assay with FLI1; 1.14 fold enrichment (6-mer frequency, TF over GST control) with ELK1; 1.16 fold enrichment (6-mer frequency, TF over GST control) in the assay with GABPA; 1.16 fold enrichment (6-mer frequency, TF over GST control) with ERG; 1.11 fold enrichment (6-mer frequency, TF over GST control) with ELF1; 1.16 fold enrichment (6-mer frequency, TF over GST control) with EHF. Moreover, the binding signal is 1.14 fold enrichment (6-mer frequency, TF over GST control) with SPI1; 1.19 fold enrichment (6-mer frequency, TF over GST control) with SPIB; 1.1 fold enrichment (6-mer frequency, TF over GST control) in the assay with ELK3.

Take ACTTGG: the binding signal in the assay with FLI1 was 1.34 fold enrichment (6-mer frequency, TF over GST control); with ELK1, 1.19 fold enrichment (6-mer frequency, TF over GST control); with GABPA it was 1.15 fold enrichment (6-mer frequency, TF over GST control); with ERG, 1.16 fold enrichment (6-mer frequency, TF over GST control); with ELF1 it was 1.34 fold enrichment (6-mer frequency, TF over GST control); in the assay with EHF, 1.1 fold enrichment (6-mer frequency, TF over GST control). The binding signal with SPI1 was 1.21 fold enrichment (6-mer frequency, TF over GST control); with SPIB it was 1.25 fold enrichment (6-mer frequency, TF over GST control); with ELK3, 1.29 fold enrichment (6-mer frequency, TF over GST control).

As for ACAAAC, the binding signal with FLI1 was 1.15 fold enrichment (6-mer frequency, TF over GST control); with ELK1, 1.15 fold enrichment (6-mer frequency, TF over GST control); in the assay with GABPA it was 1.14 fold enrichment (6-mer frequency, TF over GST control); with ERG it was 1.16 fold enrichment (6-mer frequency, TF over GST control); with ELF1, 1.12 fold enrichment (6-mer frequency, TF over GST control); with EHF it was 1.15 fold enrichment (6-mer frequency, TF over GST control). The binding signal with SPI1 was 1.11 fold enrichment (6-mer frequency, TF over GST control); with SPIB it was 1.11 fold enrichment (6-mer frequency, TF over GST control); in the assay with ELK3, 1.17 fold enrichment (6-mer frequency, TF over GST control).

On to GAAATG, for which the binding signal is 1.52 fold enrichment (6-mer frequency, TF over GST control) in the assay with FLI1; 1.61 fold enrichment (6-mer frequency, TF over GST control) with ELK1; 1.55 fold enrichment (6-mer frequency, TF over GST control) with GABPA; 1.73 fold enrichment (6-mer frequency, TF over GST control) with ERG; 1.54 fold enrichment (6-mer frequency, TF over GST control) with ELF1; 1.65 fold enrichment (6-mer frequency, TF over GST control) with EHF. Further, the binding signal with SPI1 was 1.67 fold enrichment (6-mer frequency, TF over GST control); in the assay with SPIB, 1.6 fold enrichment (6-mer frequency, TF over GST control); with ELK3 it was 1.6 fold enrichment (6-mer frequency, TF over GST control).
